Hit rate of the full screen: of about 360,000 compounds, about 2,400 (0.67%) were called active.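 How the source made its calls: active means compounds whose normalised, plate-corrected inhibition of enzyme fluorescence in the single-dose primary screen is 50% or more; inactive means the rest.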 For the sample, actives were picked, then their nearest neighbours and some compounds at random.

The text below walks through data of PubChem BioAssay AID602261 (Sanford-Burnham Center for Chemical Genomics, 2012).

The target in this test is Fatty acid synthase (Homo sapiens) (UniProt P49327). The test can be described thus: inhibition of human FAS-TE enzyme activity – biochemical, fluorescence intensity, uHTS, primary screen (AID 602261).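 Further: 0% = DMSO with enzyme and 100% = substrate without enzyme.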 The note with it: recombinant FAS-TE, OMFH fluorogenic substrate, fluorescence endpoint; at 15 µM; hits give high values.
Fatty acid synthase (Homo sapiens), sequence (P49327 whole entry, looked up): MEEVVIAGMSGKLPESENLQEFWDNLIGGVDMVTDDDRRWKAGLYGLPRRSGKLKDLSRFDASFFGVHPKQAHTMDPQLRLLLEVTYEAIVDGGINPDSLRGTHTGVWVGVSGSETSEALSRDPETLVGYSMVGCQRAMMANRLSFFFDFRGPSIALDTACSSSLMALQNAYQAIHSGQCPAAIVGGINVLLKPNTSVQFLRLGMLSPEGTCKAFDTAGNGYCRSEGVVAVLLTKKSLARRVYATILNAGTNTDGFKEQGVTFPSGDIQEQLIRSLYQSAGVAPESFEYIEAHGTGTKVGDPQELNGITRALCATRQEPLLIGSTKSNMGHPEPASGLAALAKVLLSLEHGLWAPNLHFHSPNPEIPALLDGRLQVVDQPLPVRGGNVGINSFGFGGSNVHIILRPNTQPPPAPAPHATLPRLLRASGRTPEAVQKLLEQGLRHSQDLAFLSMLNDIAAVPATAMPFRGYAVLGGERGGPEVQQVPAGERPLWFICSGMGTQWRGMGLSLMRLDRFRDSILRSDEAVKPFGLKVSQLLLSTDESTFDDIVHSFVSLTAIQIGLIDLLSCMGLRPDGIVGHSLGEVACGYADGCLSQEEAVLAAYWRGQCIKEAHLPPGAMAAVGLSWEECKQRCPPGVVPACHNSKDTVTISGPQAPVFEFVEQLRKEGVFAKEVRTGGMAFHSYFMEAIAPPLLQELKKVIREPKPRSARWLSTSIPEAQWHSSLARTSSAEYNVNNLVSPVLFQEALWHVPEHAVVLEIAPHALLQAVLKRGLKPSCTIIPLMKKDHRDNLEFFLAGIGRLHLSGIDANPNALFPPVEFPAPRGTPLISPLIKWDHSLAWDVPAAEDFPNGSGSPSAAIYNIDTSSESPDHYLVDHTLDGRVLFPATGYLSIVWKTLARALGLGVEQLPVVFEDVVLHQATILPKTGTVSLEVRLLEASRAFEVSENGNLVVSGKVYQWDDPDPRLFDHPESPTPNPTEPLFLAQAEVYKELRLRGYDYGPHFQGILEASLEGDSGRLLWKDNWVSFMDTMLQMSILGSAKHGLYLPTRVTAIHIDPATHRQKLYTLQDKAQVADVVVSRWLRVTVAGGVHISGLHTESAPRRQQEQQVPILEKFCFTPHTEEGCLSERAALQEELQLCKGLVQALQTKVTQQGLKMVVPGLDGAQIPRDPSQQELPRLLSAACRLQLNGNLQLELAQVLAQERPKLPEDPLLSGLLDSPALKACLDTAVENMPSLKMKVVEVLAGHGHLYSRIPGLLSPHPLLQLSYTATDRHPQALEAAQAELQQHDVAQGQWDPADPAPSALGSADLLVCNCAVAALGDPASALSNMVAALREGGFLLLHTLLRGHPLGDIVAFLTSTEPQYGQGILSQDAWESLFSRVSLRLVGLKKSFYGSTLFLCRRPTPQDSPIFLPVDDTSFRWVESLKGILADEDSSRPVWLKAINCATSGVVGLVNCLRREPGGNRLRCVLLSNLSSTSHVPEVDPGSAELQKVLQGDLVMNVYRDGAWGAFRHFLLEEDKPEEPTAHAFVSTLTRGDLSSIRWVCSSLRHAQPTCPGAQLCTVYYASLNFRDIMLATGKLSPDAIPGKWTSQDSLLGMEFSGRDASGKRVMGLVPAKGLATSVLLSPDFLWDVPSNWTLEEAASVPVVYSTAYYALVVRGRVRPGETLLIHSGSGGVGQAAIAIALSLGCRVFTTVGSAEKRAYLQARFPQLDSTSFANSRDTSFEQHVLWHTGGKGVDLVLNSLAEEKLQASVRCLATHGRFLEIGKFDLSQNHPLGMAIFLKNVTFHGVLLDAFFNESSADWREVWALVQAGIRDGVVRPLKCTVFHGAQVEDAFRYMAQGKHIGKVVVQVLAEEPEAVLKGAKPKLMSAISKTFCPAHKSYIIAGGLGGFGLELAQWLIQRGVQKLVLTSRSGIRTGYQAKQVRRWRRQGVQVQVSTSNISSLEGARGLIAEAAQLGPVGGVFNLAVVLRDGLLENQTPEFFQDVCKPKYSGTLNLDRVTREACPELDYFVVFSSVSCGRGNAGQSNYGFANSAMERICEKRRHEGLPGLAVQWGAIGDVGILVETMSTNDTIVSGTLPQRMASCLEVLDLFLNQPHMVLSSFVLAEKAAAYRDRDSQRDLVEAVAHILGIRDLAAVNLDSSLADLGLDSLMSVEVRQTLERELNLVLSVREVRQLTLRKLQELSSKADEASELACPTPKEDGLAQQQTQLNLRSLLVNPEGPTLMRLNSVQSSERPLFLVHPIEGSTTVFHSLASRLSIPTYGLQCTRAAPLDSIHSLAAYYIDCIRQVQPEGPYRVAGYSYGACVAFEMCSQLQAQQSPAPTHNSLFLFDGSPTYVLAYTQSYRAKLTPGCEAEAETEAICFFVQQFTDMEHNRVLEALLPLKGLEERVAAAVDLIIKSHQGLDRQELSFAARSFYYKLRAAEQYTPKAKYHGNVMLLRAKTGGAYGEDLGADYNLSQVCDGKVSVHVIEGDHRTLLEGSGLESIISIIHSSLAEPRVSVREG
On to `CC(OC(=O)CNC(=O)c1cccc(F)c1)C(=O)NC1CCCCC1C` (stereo not drawn), for which the inhibition – broadly, the relative decrease from the control value, in per cent – was -5.6% (inactive).
Turning to `CCOc1cc(-c2nc3cc(C)ccn3c2NCC2CCCO2)ccc1O` (stereo not drawn), the inhibition is -4.4% (inactive).
On to `O=C(NC1CCCCC1)C1CC(=O)N(CCc2ccccc2)C1` (stereo not drawn), for which the inhibition was -6.1% (inactive).
`Cc1ccnc(NC(=O)c2ccc(Cl)c([N+](=O)[O-])c2)c1`: the inhibition is 23.1% (inactive).
As to `Cc1noc(C)c1NC(=O)Nc1cccc2c1O[C@H](CN(C)S(=O)(=O)c1c(C)noc1C)[C@@H](C)CN([C@H](C)CO)C2=O`, the inhibition was 3.4% (inactive).
Take `CCN1C(=O)[C@H]2[C@@H](c3ccc(-c4ccc(OC)cc4)cc3)N[C@@](Cc3ccccc3)(C(=O)OC)[C@H]2C1=O`: the inhibition was 39.2% (inactive).
To `CC(C)Oc1ccc(CCc2n[nH]c(=S)n2Cc2ccccc2)cc1` belongs 19.3% (inactive).
With `CCC1CCC/C1=N\NC(=O)c1ccc(Cl)cc1` (stereo not drawn), the inhibition was -4.6% (inactive).
For the molecule `O=C(Nc1nnc(SCc2ccccc2Cl)s1)c1cccc([N+](=O)[O-])c1`, the inhibition was 58.6% (active).
The value for `CCN1CCN(c2nc(Nc3cc(OC)ccc3OC)nc(Nc3cc(OC)ccc3OC)n2)CC1` was 32.9% (inactive); that for `Cc1ccc(S(=O)(=O)N2CCN(C)CC2)cc1C(=O)NC1CCCCC1` was -7% (inactive); that for `CC(NC(=O)Nc1cccc([N+](=O)[O-])c1)c1ccc2c(c1)OCO2` (stereo not drawn) was 83.4% (active).
The value for `CCOC(=O)/C(=N\Nc1cc(Cl)ccc1Cl)N1CCN(C)CC1` was 3.8% (inactive); that for `CC(NC(=O)c1ccco1)c1ccc2c(c1)OCO2` (stereo not drawn) was -6.5% (inactive).
To `COc1cccc(NC(=O)COC(=O)/C=C/c2ccco2)c1` belongs 3.5% (inactive); to `COc1ccc([C@@H]2[C@@H]3C(=O)N(C(C)(C)C)C(=O)[C@@H]3[C@]3(Cc4ccccc4)C(=O)N(c4cccc(Br)c4)C(=O)N23)cc1`, 89.7% (active); to `CCN(CC)c1ccc(S(=O)(=O)N2CCOCC2)cc1NC(=O)CSc1cccc[n+]1[O-]`, -33.9% (inactive).
Consider `O=C(CP(=O)(c1ccccc1)c1ccccc1)N1CCOCC1`, for which the inhibition is -3.5% (inactive).
As to `CCCn1c(N)c(C(=O)CSc2nc3ccccc3c(=O)n2-c2ccc(OC)cc2)c(=O)[nH]c1=O`, the inhibition is -0.6% (inactive).
`CCCCCCCCCCCCN1[C@@H](CC(C)=O)c2cc(F)cc(F)c2S1(=O)=O`: the inhibition was 57.7% (active).
To `O=C(CCl)N(Cc1cccc([N+](=O)[O-])c1)c1cccc(Cl)c1` belongs 15.2% (inactive); to `CCN1CCN(C(=O)/C=C\C(=O)O)CC1`, -3% (inactive).
To `Cn1c(=O)[nH]c(=O)c2c1nc(NCCCn1ccnc1)n2Cc1cccc(Br)c1` belongs -2.6% (inactive).
